From PubChem BioAssay
Sm TGR inh: inhibitors of Schistosoma mansoni thioredoxin glutathione reductase; Q962Y6; purified TGR, DTNB reduction, TNB absorbance 405 nm; Potency, µM (titrated, usually from 114 µM), hits mostly inhibitors; hit rate 3% among 360,000; AID 485364; also: nearly all actives have a fitted effect of over 60% in size
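TGR 20 nM + NADPH 100 uM (dispensed conc.), cpd preinc 15 min RT; start with NADPH (500 uM addition) then DTNB (15 mM addition). Kinetic TNB absorbance, 405 nm filter. Four-parameter Hill fit across titration.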
MARV entry inh: Marburg virus entry inhibition; Marburg virus pseudotyped entry inhibition, cell reporter; Potency, µM (highest dose often 37.8 µM), actives largely listed as inhibitors; hit rate 1.8% among 300,000; calls by dose curve; tested in HEK293 cells
FMDV antiviral: foot and mouth disease virus antiviral activity | FMDV antiviral cell-based qHTS | Potency, µM (highest dose often 57.9 µM), actives largely listed as inhibitors | hit rate 1.2% among 410,000; calls by dose curve; tested in HEK293T cells; also: read-out not given here; nearly all actives have a fitted effect of over 45% in size
RE007 growth inh: less growth of the S. pombe RE007 Vpr strain. Potency, µM (top dose mostly 92.2 µM), most hits filed as inhibitors. hit rate 0.21% among 360,000. S. pombe RE007 Vpr strain, BacTiter-Glo ATP luminescence, 24 h. AID 651644; active = well fitted falling curve with a large enough effect; inconclusive = small, poorly fitted or top-dose-only effect; inactive = no such curve, though single readings can be large or run the other way; also: nearly all actives have a fitted effect of over 50% in size
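Fission yeast strain RE007, carrying one chromosomally integrated HIV-1 vpr copy, was seeded at OD 0.01 in PMG+AL medium with 23 nL pinned compound. After 24 h at 30 °C and 99% humidity, viability was read by BacTiter-Glo luminescence.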
Lassa entry inh: Lassa virus entry inhibition | Potency, µM (series often up to 37.9 µM), actives largely listed as inhibitors | hit rate 1.2% among 300,000 | Lassa virus pseudotype entry inhibition, cell reporter; calls by dose curve; tested in HEK293 cells; also: nearly all actives have a fitted effect of over 50% in size
HCV inh: inhibitors of hepatitis C virus infection; hit rate 3.4% among 340,000; Potency, µM (top dose mostly 41.8 µM), most hits filed as inhibitors; AID 651820; Huh7.5.1 HCVcc-Cre infection, luciferase reporter, 44 h
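Infectious HCV cell culture screen: compound-treated cells (1,000/well, pre-plated 4 h) are infected with HCVcc-Cre at roughly 0.5 moi and grown 44 h. Infection is quantified by luciferase signal after 15 min substrate incubation at room temperature.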
Numbers stand for hits; – = inactive; ? = inconclusive; · = not tested or not shown; [ ] = remark or other dose. An excerpt weighted towards active compounds, which were near 7.2% of everything screened. Unless noted, calls follow the shape of the dose curve; as a rule, active = well fitted curve in the direction sought with a large enough effect; inconclusive = small, poorly fitted or top-dose-only effect, or another doubt; inactive = no such curve, though single readings can be large; an effect the other way counts as inactive or inconclusive.

SMILES	Sm TGR inh	MARV entry inh	FMDV antiviral	RE007 growth inh	Lassa entry inh	HCV inh
Cc1ccc(C(=O)NC(=S)NNS(=O)(=O)c2ccc(C)cc2)cc1	22.4µM	–	–	–	–	–
COc1cccc(C2C(C(C)=O)=C(O)C(=O)N2Cc2ccco2)c1 (configuration not stated)	–	–	–	–	–	–
Nc1ccc(N2CCN(CCCCN3C(=O)C4CCCN4C3=O)CC2)cc1 (configuration not stated)	–	3.2µM	–	–	–	–
CCSCCc1nnc(NC(=O)Nc2cccc(C(F)(F)F)c2)s1	–	·	?	–	·	3.55µM
COc1cccc(CNC(=O)C2CCN(c3nnc(-n4c(C)ccc4C)s3)CC2)c1OC	–	–	–	·	–	·
CCOC(=O)Cc1csc(SCC(=O)Nc2cc(Cl)ccc2Oc2ccccc2)n1	–	?	?	–	–	10µM
O=C(CCC1N=C2c3ccccc3N=C(SCc3ccc(F)cc3)N2C1=O)NCc1ccco1 (configuration not stated)	25µM	–	–	–	–	–
COc1ccc(CC(=O)NCc2ccc3c(c2)CCN3C(=O)c2ccc(C)cc2)cc1OC	–	·	–	·	–	·
Cc1cc(Br)cnc1NC(=S)Nc1ccc(F)cc1F	?	?	–	–	–	10µM
COc1ccccc1NC(=O)c1ccc(-c2ccccc2[N+](=O)[O-])o1	–	?	–	–	·	11µM
COc1ccc(CNC(=O)c2cc3cc(S(=O)(=O)N4CCCCC4)ccc3n2C)c(OC)c1	–	·	–	·	?	·
O=C1NC(=O)N(Cc2ccccc2Cl)C(=O)/C1=C/N1CCOCC1	3.5µM	–	–	–	–	–
COc1ccc(C(=O)N2CC(=O)Nc3ccc(C)cc3C2c2ccc(F)cc2)c(OC)c1 (configuration not stated)	–	–	–	·	–	·
COc1ccc(CN2CCOc3ccc(CN4CCC(O)(c5cccnc5)CC4)cc3C2)cc1OC	·	·	–	·	·	·
O=C1NC(=O)/C(=C/c2ccco2)N1	–	·	–	·	·	·
Cc1ccc2nc(NC(=O)c3cccs3)sc2c1	–	3.2µM	–	–	2.5µM	–
CCOC(=O)C1=C(c2ccccc2)NC(=O)NC1c1ccc(O)c(OCC)c1 (configuration not stated)	–	–	–	–	–	–
COc1ccccc1CNc1ncnc2c1c(-c1ccccc1)cn2-c1cccc(C)c1	–	·	?	·	–	·
O=C(O)[C@H]1Cc2ccccc2CN1S(=O)(=O)c1ccc(F)cc1	–	·	–	–	·	–
COc1ccc(CCNS(=O)(=O)c2ccc(F)c(C(=O)Nc3ccc(Cl)cc3)c2)cc1OC	–	·	?	·	?	·
O=c1cc(CSc2n[nH]c(-c3ccccc3)n2)[nH]c2ccccc12	–	·	?	·	–	·
NNC(=O)c1cc2c(N3CCC(Cc4ccccc4)CC3)ncnc2s1	–	–	14.1µM	–	10µM	?
COc1cc(/C=N/Nc2cccc(C)c2)ccc1OC(=O)c1cccs1	–	?	–	–	–	–
CCn1c(-c2ccccc2F)nc2cc(NC(C)=O)cc(C(=O)N3CCNC(=O)C3CC(=O)OC)c21 (configuration not stated)	·	·	–	·	·	·
O=C1CSC(=S)N1N=Cc1c(F)cccc1Cl	·	·	–	–	·	·
COc1ccccc1N1CCN(c2ncnc3c2c(-c2ccccc2)cn3-c2cccc(C)c2)CC1	–	·	–	·	–	·
Cc1ccc(-n2c(SCC(N)=O)nc3c(c2=O)C2(CCCC2)Cc2ccccc2-3)cc1	–	?	22µM	–	?	–
O=C(OC1Cc2c(O)cc(O)cc2OC1c1cc(O)c(=O)c2c(O)c(O)cc(C3Oc4cc(O)cc(O)c4CC3OC(=O)c3cc(O)c(O)c(O)c3)c2c1)c1cc(O)c(O)c(O)c1 (configuration not stated)	·	·	–	·	·	·
O=C(Nc1cccc2cccnc12)c1ccc(F)cc1	–	·	–	·	–	·
Cc1cc(OCCn2cc(/C(N)=N/O)c3ccccc32)ccc1Cl	–	?	·	–	–	7.08µM
